FBW7 act: human FBW7 E3 ligase activation, primary screen | AID 1259310 | 650,000 compounds, 0.13% hits | normalized activity (activation), % at 26.1 µM | AlphaScreen FBW7–phospho-cyclin E peptide binding, activator screen | Q969H0; in the data active means normalized activity above about 1.9%;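 further: purified mutant Fbw7 with reduced substrate affinity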
Target sequence (Q969H0 whole entry, looked up): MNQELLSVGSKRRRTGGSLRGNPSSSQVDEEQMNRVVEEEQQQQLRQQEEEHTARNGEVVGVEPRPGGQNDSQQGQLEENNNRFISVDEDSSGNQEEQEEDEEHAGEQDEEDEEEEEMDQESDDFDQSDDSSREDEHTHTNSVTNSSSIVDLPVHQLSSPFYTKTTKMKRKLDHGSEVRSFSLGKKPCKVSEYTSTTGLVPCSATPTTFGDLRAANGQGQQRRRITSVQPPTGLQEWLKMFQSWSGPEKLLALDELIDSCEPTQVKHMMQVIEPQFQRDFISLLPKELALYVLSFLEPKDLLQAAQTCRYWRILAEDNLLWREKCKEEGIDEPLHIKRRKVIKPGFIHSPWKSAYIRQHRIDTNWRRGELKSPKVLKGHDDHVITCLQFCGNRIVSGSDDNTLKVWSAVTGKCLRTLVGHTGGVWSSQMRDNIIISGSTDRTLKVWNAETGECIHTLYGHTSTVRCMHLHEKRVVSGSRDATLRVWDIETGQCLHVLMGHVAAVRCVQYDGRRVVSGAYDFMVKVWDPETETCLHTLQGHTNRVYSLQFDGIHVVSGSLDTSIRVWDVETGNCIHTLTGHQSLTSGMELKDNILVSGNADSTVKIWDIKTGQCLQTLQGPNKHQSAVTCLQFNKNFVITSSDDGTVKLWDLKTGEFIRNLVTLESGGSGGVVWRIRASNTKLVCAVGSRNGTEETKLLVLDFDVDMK
GPR151 activ: activates the human receptor GPR151; Q8TDV0; PathHunter beta-arrestin GPR151 cells, luminescence; activation, % at 11.2 µM; 650,000 compounds, 1% hits; AID 1508602; in the data active means activation above about 4.9%
TEAD-YAP block: TEAD-YAP interaction inhibition; HEK-TIYL cells, TEAD-Gal4/YAP UAS-luciferase luminescence; inhibition, % at 9.12 µM; 640,000 compounds, 1.4% hits; AID 1259422; in the data active means inhibition above about 32%
MITF inh: inhibitors of human MITF | O75030 | AlphaScreen MITF homodimerization, bead proximity signal | inhibition, % at 2.6 µM | 650,000 compounds, 0.91% hits | AID 1259374; in the data active means inhibition above about 50%
MITF inh conf: human MITF inhibition, confirmation; 4,700 compounds, 16% hits; AID 1259372; AlphaScreen MITF homodimerization, biotin/His-MITF beads; shares compounds with MITF inh; inhibition, % at 2.6 µM;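 active means inhibition above a cutoff derived from the DMSO control wells, cut at about 28% in these data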;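 further: inhibitors lower the bead chemiluminescence by keeping MITF from dimerizing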
AS interf DR: optically interferes with AlphaScreen signal in dose response. shares compounds with MITF inh. AlphaScreen optical interference counterscreen, cell-free. IC50, µM. 480 compounds, 6% hits. AID 1259373; call rule not given here
AS interf ctr: AlphaScreen optical interference, counter-screen. 4,700 compounds, 7.6% hits. LysRS AlphaScreen counterscreen, signal interference, triplicate. AID 1259376. shares compounds with MITF inh. inhibition, % at 2.6 µM;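 active means inhibition above a cutoff derived from the DMSO control wells, cut at about 30% in these data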
Hits are given with their value; 0 = inactive; - = no result given. A selection: hits, their analogues and other compounds. The true share with any hit is near 3.4%.

SMILES	FBW7 act	GPR151 activ	TEAD-YAP block	MITF inh	MITF inh conf	AS interf ctr	others
CCCNc1nc(-c2ccc(OC)cc2)nc2c1ncn2-c1ccccc1	0	0	0	0	-	-
CN(C)CCNCCCOc1ccccc1-c1ccccc1	0	0	0	74.3	0	0
CCOc1cc(C2C(C#N)=C(N)Oc3c2ccc2ccccc32)ccc1O (stereo not drawn)	0	0	0	0	-	-
COc1ccc(C[C@@H]2NC(=O)[C@H]3CN(C(=O)NCc4ccccc4)CCN3C2=O)cc1	0	0	0	79.4	72.0	0	AS interf DR=0
CC(=O)Nc1ccccc1NC(=O)CN(C)S(=O)(=O)c1ccc(C)cc1	0	0	0	0	-	-
CC(C)CCNC(=O)C(=O)NCC1OCCCN1S(=O)(=O)c1ccc(F)cc1 (stereo not drawn)	0	0	0	67	0	0
COCCn1c(C)cc(C(=O)COc2ccc(C)cc2Br)c1C	0	0	0	0	-	-
COC(=O)C1=CN(CCC23CC4CC(CC(C4)C2)C3)C=C(C(=O)OC)C1c1cccc([N+](=O)[O-])c1	0	0	0	0	-	-
Cc1cc(C)c(NC(=O)CN(C2CCCCC2)S(C)(=O)=O)c(C)c1	0	0	0	0	-	-
CCOc1ccc(NC(=O)COC(=O)C2CC(=O)N(c3ccc(C)cc3)C2)cc1 (stereo not drawn)	0	0	0	0	-	-
COc1ccc(NC(=S)NCC(C)C)c(OC)c1	0	0	0	65	0	0
CCCN1CCC(N2CCN(S(=O)(=O)c3ccc(F)cc3)CC2)CC1	0	0	0	54.5	0	0
CCCOc1ccc(N)cc1N	0	0	0	56.6	110.2	0	AS interf DR=0
CCOc1ccc(NC(=O)CC2S/C(=N\N=C3/C=C(C)CC(C)(C)C3)NC2=O)cc1 (stereo not drawn)	0	0	0	0	-	-
Cc1ccc(NC(=O)CN(C)C2CCN(C)CC2)c(Cl)c1	0	0	0	67	0	0
O=C(OC1(C(F)(F)F)C(=O)Nc2cc3c(cc21)OCO3)c1ccc(Cl)nc1 (stereo not drawn)	0	0	0	81	71	0	AS interf DR=0
Cc1ccc(-n2c(-c3ccccc3)nc3c(cnn3-c3ccccc3)c2=O)cc1	0	0	0	0	-	-
CCOc1ccc(/C=C2/N=C(c3ccc(OC)c(Br)c3)OC2=O)cc1	0	0	0	0	-	-
O=C(Nc1ccc(F)cc1F)C1CCCN(c2ncnc3c2nc2n3CCCCC2)C1 (stereo not drawn)	0	0	0	0	-	-
CCOc1ccc2nc(N=C(NC(=O)c3ccccc3)NC(=O)c3ccccc3)nc(C)c2c1	0	0	0	71.5	0	0
COc1ccc(OC)c(NC(=O)c2sc3ncnc(N4CCN(c5ccccc5)CC4)c3c2C)c1	0	0	0	0	-	-
CC1CN(CCCOc2ccc(Br)cc2Cl)CC(C)O1 (stereo not drawn)	0	0	0	58	0	0
O=S(=O)(Cc1ccc(Cl)cc1)NCCN1CCOCC1	0	0	0	71.7	0	0
CC(=O)Nc1cc(-c2ccc(Cl)cc2)nn1-c1ccccc1	0	0	0	81	0	0
CCOc1ccc(-c2nnn(CC(C)=O)n2)cc1OCC	0	0	0	0	-	-
SMILES	FBW7 act	GPR151 activ	TEAD-YAP block	MITF inh	MITF inh conf	AS interf ctr	others
O=S(=O)(c1ccc2ccccc2c1)N1CCN(Cc2ccccc2Cl)CC1	0	0	0	58	0	0
COC(=O)c1ccc(CN2CCN(CC(=O)c3ccco3)CC2)cc1	0	0	0	70	0	0
COCCOC(=O)c1[nH]c2c(c1C)C(=O)CC(c1ccc(N(C)C)cc1)C2 (stereo not drawn)	0	0	0	0	-	-
Cc1ccccc1C(=O)Nc1ccnn1C1CCN(Cc2ccc(F)cc2F)CC1	0	0	0	0	-	-
CCSCCOC(=O)C1=C(C)NC2=C(C(=O)C(C(=O)OC)C(C)C2)C1c1cc(OC)c(OC)cc1OC (stereo not drawn)	0	0	0	0	-	-
CCCc1nc(SCC(=O)NC(C)(C)C)c2ccccc2n1	0	0	0	52.9	0	0
c1ccc(-c2ccc(-c3ccccn3)nn2)nc1	0	0	44	86	99	101
Cc1ccc(NCc2ccc(O)c3ncccc23)cc1	0	0	0	53	105	100
COc1cc(CN2CCN(C3CCN(Cc4ccccc4)CC3)CC2)cc(OC)c1OC	0	0	0	59.4	0	0
CCN1CCN(CC(O)COC(c2ccccc2)c2ccccc2C)CC1 (stereo not drawn)	0	0	0	88	0	0
COc1ccc(CN2CCN(Cc3cccc(OC)c3OC)CC2)cc1Br	0	0	0	75.1	0	0
CN(C)CCCNS(=O)(=O)c1ccc2c(c1)OCCO2	0	0	0	63	0	0
CCC(=O)Nc1ccccc1C(=O)OCC(=O)c1cccc([N+](=O)[O-])c1	0	0	0	55.5	0	0
c1ccc(-c2ccnc(Nc3ccc(-n4ccnn4)cc3)n2)cc1	0	0	0	0	-	-
O=C(c1ccc([N+](=O)[O-])cc1)N1CCN(Cc2cccc3ccccc23)CC1	0	0	0	57.7	29.0	0	AS interf DR=0
CS(=O)(=O)N1CCN(Cc2cccc(Br)c2)CC1	0	0	0	63	0	0
CC(=O)c1ccc(NC(=S)NNC(=O)CC#N)cc1	0	0	0	92.8	0	0
COc1ccccc1Cc1nc(-c2cccc(Br)c2)no1	0	0	0	0	-	-
Cc1cccc(CNCc2cc(NC(=O)c3ccccn3)cc(C(=O)N(C)C)c2)c1	0	0	0	69	0	0
C=C(C)CN(CC)Cc1ccc([N+](=O)[O-])o1	0	0	0	64.9	0	0
O=Cc1cccn1-c1ccc(C(=O)O)cc1	0	0	0	67	64	0	AS interf DR=0
CCC1(C2CCN(C(=O)CCSC)CC2)NC(=O)N(CCc2scnc2C)C1=O (stereo not drawn)	0	0	0	0	-	-
O=C(O)CCCCCn1c(SCc2nc3ccccc3[nH]2)nc2ccsc2c1=O	0	0	0	61	0	0
CCOc1ccccc1NC(=O)c1cc(OCC)c(OCC)c(OCC)c1	0	0	0	0	-	-
CCn1c(SCC(=O)Nc2ccc(C(C)=O)cc2)nnc1-c1ccco1	0	0	0	0	-	-
SMILES	FBW7 act	GPR151 activ	TEAD-YAP block	MITF inh	MITF inh conf	AS interf ctr	others
COc1cc(CN2CCN(Cc3ccccc3C)CC2)cc(OC)c1OC	0	0	0	64.2	0	0
CC(=O)N1c2ccccc2CCc2cc(NC(=S)NC(=O)/C=C/c3ccccc3)ccc21	0	0	0	0	-	-
Cc1ccc(-c2cn3nc(N4CCCC(C(=O)NCc5cccs5)C4)sc3n2)cc1 (stereo not drawn)	0	0	0	0	-	-
COc1cc(C(=O)N2CCN(Cc3ccccc3C)CC2)cc(OC)c1OC	0	0	0	60	38	0	AS interf DR=0
COc1ccc(CN2CCN(C(=O)c3ccc(F)cc3)CC2)c(OC)c1	0	0	0	0	-	-
COc1ccccc1C(=O)Nc1cccc(N2CCC(NCC3CCOCC3)CC2)c1	0	0	0	0	-	-
COC(=O)c1cc2oc(C)cc2n1Cc1cc(=O)n2ccccc2n1	0	0	0	0	-	-
COc1ccc(CC(=O)Nc2ccc(N3CCC(NCCc4ccccn4)CC3)cc2)cc1	0	0	0	0	-	-
CCN1CCN(C(=O)CN2Cc3ccccc3C2=O)CC1	0	0	0	0	-	-
C=CCNCCOc1ccc(Br)cc1Cl	0	0	0	56	0	0
Cc1ccc(C(C)C)c(OCC#CCN2CCOCC2)c1	0	0	0	54.9	0	0
